Results taken from PubChem BioAssay (Tox21).
Records with an inconclusive call do not appear. Activity calls are given as the source filed them. Unless noted, the call rests on the fitted dose curve; in most records, active means well fitted curve in the direction sought with a large enough effect in the repeat runs; inconclusive means weak or mixed curves; inactive means no such curve, though single readings can be large; an effect the other way counts as inactive or inconclusive.

Assays:
[1] = qHTS assay to test for compound auto fluorescence at 535 nm (green) in HEK293 cells (AID 720680)
[2] = qHTS assay to test for compound auto fluorescence at 460 nm (blue) in HEK293 cell free culture (AID 720681)
Method in brief: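 Test compounds were pinned into cell-free culture medium (DMEM with 10% FBS) and fluorescence was read directly at Ex/Em 405/460 nm. Signals were expressed as fluorescence equivalents of triamterene, with DMSO vehicle as control.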

[3] = qHTS assay to test for compound auto fluorescence at 535 nm (green) in HEK293 cell free culture (AID 720682)
Method in brief: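 Measurement is a direct plate read of green fluorescence (485 nm in, 535 nm out) after compound addition to serum-supplemented DMEM lacking cells, with fluorescein used to express intensities.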

[4] = qHTS assay to test for compound auto fluorescence at 590 nm (red) in HEK293 cell free culture (AID 720683)
Method in brief: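 Tox21 10K library compounds were pinned into cell-free DMEM with 10% FBS and fluorescence was read at excitation 540 nm. Activity is expressed as Rose Bengal sodium equivalency.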

[5] = qHTS assay to test for compound auto fluorescence at 590 nm (red) in HepG2 cell free culture (AID 720684)
Method in brief: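 Red fluorescence (540 nm excitation, 590 nm emission) was measured after compound transfer into cell-free MEM supplemented with 10% FBS. Values are equivalencies against Rose Bengal sodium.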

[6] = qHTS assay to test for compound auto fluorescence at 460 nm (blue) in HepG2 cell free culture (AID 720685)
Method in brief: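 Compound (23 nL) or DMSO pinned into cell-free MEM with 10% FBS; blue fluorescence read at 405/460 nm excitation/emission, expressed as auto-fluorescence equivalency to triamterene.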

[7] = qHTS assay to test for compound auto fluorescence at 535 nm (green) in HepG2 cell free culture (AID 720686)
[8] = qHTS assay to test for compound auto fluorescence at 460 nm (blue) in HepG2 cells (AID 720687)
Method in brief: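 Cells (2,000/well in MEM with 10% FBS) attached overnight at 37 C, then were exposed to compound or DMSO for 1 hr at 37 C, 5% CO2. Fluorescence read at Ex/Em 405/460 nm, expressed as triamterene-equivalent signal.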

[9] = target: Glucocorticoid receptor (Homo sapiens) (UniProt P04150); assay: qHTS assay to identify small molecule agonists of the glucocorticoid receptor (GR) signaling pathway (AID 720691; active means well fitted activation curve with a large enough effect in the signal ratio in the repeat runs, not every such curve was filed as active; the % refers to the signal ratio); conditions: GR-bla HeLa, beta-lactamase reporter ratio, 18 h; activation: at 62.4 µM (top of the series)
Method in brief: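 Agonist mode in a HeLa line carrying a GRE-controlled beta-lactamase reporter. Compounds act for 18 h at 37 C before a 2 h room-temperature FRET substrate step and fluorescence reading.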

[10] = target: Glucocorticoid receptor (Homo sapiens) (UniProt P04150); assay: qHTS assay to identify small molecule antagonists of the glucocorticoid receptor (GR) signaling pathway (AID 720692; active means well fitted inhibition curve with a large enough effect in the signal ratio in the repeat runs, not every such curve was filed as active; the % refers to the signal ratio)
Method in brief: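 Cells plated, rested 4 h at 37 C/5% CO2; compounds in DMSO pin-transferred; dexamethasone added to 5 nM final; 18 h at 37 C; B/G FRET substrate added, 2 h room temperature; fluorescence measured.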

[11] = qHTS assay to identify small molecule antagonists of the glucocorticoid receptor (GR) signaling pathway - cell viability counter screen (AID 720693); further: nearly all actives have a fitted effect of over 55% in size
[12] = qHTS assay for identifying genotoxic compounds that show differential cytotoxicity against isogenic chicken DT40 cell lines with known DNA damage response pathways - wild type cell line (AID 743012); further: nearly all actives have a fitted effect of over 60% in size; further: potency means the concentration at half of the fitted maximal effect
Method in brief: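 Cells (DT40 wild type, 300/well) are treated with DMSO-dissolved compounds after a ~0.5 h pre-incubation and kept 40 h at 37 C/5% CO2. Viability is then measured by CellTiter-Glo luminescence following 30 min at room temperature.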

[13] = qHTS assay for identifying genotoxic compounds that show differential cytotoxicity against isogenic chicken DT40 cell lines with known DNA damage response pathways - Rev3 mutant cell line (AID 743014); further: nearly all actives have a fitted effect of over 55% in size; further: potency means the concentration at half of the fitted maximal effect
[14] = qHTS assay for identifying genotoxic compounds that show differential cytotoxicity against isogenic chicken DT40 cell lines with known DNA damage response pathways - Rad54/Ku70 mutant cell line (AID 743015); further: nearly all actives have a fitted effect of over 60% in size; further: potency means the concentration at half of the fitted maximal effect
[15] = qHTS assay to identify small molecule antagonists of the androgen receptor (AR) signaling pathway - cell viability counter screen (AID 743033; further: nearly all actives have a fitted effect of over 45% in size)
[16] = qHTS assay to identify small molecule antagonists of the androgen receptor (AR) signaling pathway using the MDA cell line - cell viability counter screen (AID 743041; further: nearly all actives have a fitted effect of over 45% in size)
Method in brief: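 MDA-kb2 AR-luc human breast carcinoma cells (MMTV-luciferase, AR/GR responsive) were treated with compounds plus R1881 agonist for 16 h at 37 °C. Viability was read as CellTiter-Fluor fluorescence in the same wells as the reporter assay.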
On the % scale 0 is the no-effect control and ±100 the full control effect.

Glucocorticoid receptor (Homo sapiens), sequence (P04150 whole entry, looked up): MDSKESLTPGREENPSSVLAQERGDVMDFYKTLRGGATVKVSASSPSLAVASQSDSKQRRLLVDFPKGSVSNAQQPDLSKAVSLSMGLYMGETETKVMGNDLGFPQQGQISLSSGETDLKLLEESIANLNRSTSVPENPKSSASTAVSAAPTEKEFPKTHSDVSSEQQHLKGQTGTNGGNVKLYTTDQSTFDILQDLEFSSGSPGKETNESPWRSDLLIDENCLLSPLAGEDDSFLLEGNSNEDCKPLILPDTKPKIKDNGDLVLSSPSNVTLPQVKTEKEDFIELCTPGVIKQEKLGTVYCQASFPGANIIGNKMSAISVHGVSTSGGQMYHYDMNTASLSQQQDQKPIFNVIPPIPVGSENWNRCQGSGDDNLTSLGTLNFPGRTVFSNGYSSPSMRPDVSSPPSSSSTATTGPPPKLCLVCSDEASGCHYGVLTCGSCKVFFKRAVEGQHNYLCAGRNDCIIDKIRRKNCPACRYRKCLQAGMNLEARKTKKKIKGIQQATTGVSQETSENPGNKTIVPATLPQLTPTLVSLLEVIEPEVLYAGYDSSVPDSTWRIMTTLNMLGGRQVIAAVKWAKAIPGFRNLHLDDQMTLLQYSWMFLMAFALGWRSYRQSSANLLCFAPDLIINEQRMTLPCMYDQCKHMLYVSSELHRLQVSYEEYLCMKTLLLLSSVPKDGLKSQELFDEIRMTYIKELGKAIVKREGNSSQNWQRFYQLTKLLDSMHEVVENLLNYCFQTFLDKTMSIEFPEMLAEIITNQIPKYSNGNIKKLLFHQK

CCNc1nc(NC(C)C(C)C)nc(SC)n1 (centres undefined)
active: Potency [12] 38.6 µM | Potency [13] 34.4 µM | Potency [14] 61.1 µM
inactive: outcome [1] | Potency [2] | outcome [3] | outcome [4] | outcome [5] | Potency [6] | Potency [7] | Potency [8] | Potency [9] | Potency [10] | Potency [11] | Potency [15] | Potency [16]

CCN(CC)C(=O)N[C@@H]1C=C2c3cccc4[nH]cc(c34)C[C@@H]2N(C)C1
inactive: outcome [1] | Potency [2] | outcome [3] | outcome [4] | outcome [5] | Potency [6] | Potency [7] | Potency [8] | Potency [9] | Potency [10] | Potency [11] | Potency [15] | Potency [16]
active: Potency [12] 7.5 µM | Potency [13] 26.6 µM | Potency [14] 16.8 µM

Clc1cc(Cl)c(-c2cc(Cl)c(Cl)cc2Cl)cc1Cl
inactive: outcome [1] | Potency [2] | outcome [3] | outcome [4] | outcome [5] | Potency [6] | Potency [7] | Potency [8] | Potency [9] | Potency [10] | Potency [11] | Potency [12] | Potency [13] | Potency [14] | Potency [15] | Potency [16]

COc1c2c(cc3c1OCO3)CCN(C)C2
inactive: fluorescence, % of fluorescein [1] -0.0183% [at 18.6 µM] | fluorescence, % of fluorescent control [2] 0.395% [at 18.6 µM] | activity change [3] -0.0284% [at 18.6 µM] | fluorescence, % of fluorescent control [4] 0.174% [at 18.6 µM] | fluorescence, % of Rose Bengal [5] -0.194% [at 18.6 µM] | fluorescence, % of fluorescent control [6] -0.0127% [at 18.6 µM] | fluorescence, % of fluorescein control [7] -0.0107% [at 18.6 µM] | fluorescence, % of fluorescent control [8] -0.0807% [at 18.6 µM] | Potency [9] | Potency [10] | Potency [11] | Potency [12] | Potency [13] | Potency [14] | Potency [15] | Potency [16]

CCN(CC)Cc1nccn1-c1ccc([N+](=O)[O-])cc1C(=O)c1ccccc1Cl
active: Potency [12] 29.8 µM | Potency [13] 29.8 µM
inactive: outcome [1] | Potency [2] | outcome [3] | outcome [4] | outcome [5] | Potency [6] | Potency [7] | Potency [8] | Potency [9] | Potency [10] | Potency [11] | Potency [15]

O=C(Nc1ccc(F)cc1F)c1cccnc1Oc1cccc(C(F)(F)F)c1
inactive: outcome [1] | Potency [2] | outcome [3] | outcome [4] | outcome [5] | Potency [6] | Potency [7] | Potency [8] | Potency [9] | Potency [10] | Potency [11] | Potency [12] | Potency [13] | Potency [14] | Potency [15] | Potency [16]
